PubChem BioAssay
Measured potencies and affinities stand elsewhere. Values without a mark were called inactive. The source made the active and inactive calls. The rule behind the calls is not given here.

Experiments:
[1] = A549 cell cytotoxicity, dose response, cytotoxicity control, plate reader, cherry-pick, antagonist series (AID 743412); conditions: series mostly up to 26 µM;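 note: 0% = neutral control wells and -100% = positive control wells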
[2] = HepG2 cell cytotoxicity, dose response, cytotoxicity control, plate reader, cherry-pick, antagonist series (AID 743416); conditions: series mostly up to 26 µM;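 note: 0% = neutral control wells and -100% = positive control wells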
[3] = molecular target: Melanocortin receptor 4 (Homo sapiens) (UniProt P32245); assay: MC4R antagonists, dose response, counter-screen for LGR2 antagonist project, cell-based, plate reader, cherry pick (AID 743444); conditions: MC4R-expressing cells, antagonist mode; series mostly up to 35 µM

| Structure (SMILES) | outcome [1] | outcome [2] | outcome [3] | activity change, negative = cytotoxicity [1] |
| --- | --- | --- | --- | --- |
| COc1ccc(-c2noc(CCC(=O)N3CCN(c4ccc(Cl)cc4)CC3)n2)cc1 | inactive | inactive | inactive | – |
| CC(=O)c1c(C)[nH]c(C(=O)CN2C(=O)NC(C)(c3ccc(C)cc3)C2=O)c1C (centres undefined) | inactive | inactive | inactive | – |
| CO[C@H]1CN(C)C(=O)c2ccc(NC(=O)C3CC3)cc2OC[C@@H](C)N(C(=O)Cc2ccccn2)C[C@H]1C | inactive | inactive | inactive | – |
| C[C@H](CO)N1C[C@H](C)[C@H](CN(C)C(=O)Nc2ccc3c(c2)OCO3)OCCCC[C@H](C)Oc2ccc(NC(=O)NC3CCCCC3)cc2C1=O | inactive | inactive | inactive | – |
| CCOC(=O)Nc1ccc(N2CCOCC2)c(S(=O)(=O)Nc2ccc(Cl)cc2)c1 | – | inactive | inactive | 19.4% [at 6 µM] |
| Cc1noc2ncnc(Sc3ccc(Br)cc3)c12 | inactive | – | inactive | – |
| O=C(Nc1cc(S(=O)(=O)Nc2ccccc2Cl)ccc1O)c1ccc(F)cc1F | inactive | inactive | inactive | – |
| Cc1ccc(CNS(=O)(=O)c2ccc3c(c2)CCN3C(=O)CCCC(=O)O)cc1 | inactive | – | inactive | – |
| CCCCC(=O)N(C)c1c(C)nc2ccc(C(=O)N3CCCCC3)cn12 | inactive | inactive | inactive | – |
| CO[C@H]1CN(C)C(=O)c2ccc(NC(=O)c3ccc(-c4ccccc4)cc3)cc2OC[C@@H](C)NC[C@@H]1C | inactive | inactive | inactive | – |
| CCn1cc(S(=O)(=O)Nc2cccnc2)cn1 | inactive | inactive | inactive | – |
| C[C@@H]1CN([C@H](C)CO)C(=O)c2c(c3ccccc3n2C)-c2ccccc2CO[C@H]1CN(C)S(=O)(=O)c1cn(C)cn1 | inactive | inactive | inactive | – |
| COCC#Cc1ccc2c(c1)O[C@H](CN(C)S(=O)(=O)c1cccc(F)c1)[C@@H](C)CN([C@H](C)CO)S2(=O)=O | inactive | – | inactive | – |
| Cn1cnc(S(=O)(=O)N2C[C@@H](O)COC[C@H]3O[C@H](CC(=O)NC4CCCC4)CC[C@@H]32)c1 | inactive | inactive | inactive | – |
| COc1ccccc1CNS(=O)(=O)c1ccc(N2CCCC2)cc1Br | inactive | inactive | inactive | – |
| O=C(NCc1ccc(F)cc1)c1cc(C2CCCCN2S(=O)(=O)c2cccs2)on1 (centres undefined) | inactive | inactive | inactive | – |
| Cc1ccnc(N2C(=O)c3ccccc3C2Nc2ccc3c(c2)OCCO3)c1 (centres undefined) | inactive | inactive | inactive | – |
| Cn1nnnc1SCC(=O)N1CCN(C(=O)c2ccco2)CC1 | – | inactive | inactive | – |
| C[C@H](CO)N1C[C@H](C)[C@H](CN(C)C(=O)Nc2ccc(F)cc2)OCCCC[C@H](C)Oc2ccc(NC(=O)Nc3ccc(F)cc3)cc2C1=O | – | inactive | inactive | – |

| Structure (SMILES) | outcome [1] | outcome [2] | outcome [3] | activity change, negative = cytotoxicity [1] |
| --- | --- | --- | --- | --- |
| COc1ccccc1N/C=C/c1onc(C)c1[N+](=O)[O-] | – | inactive | – | – |
| CN1c2ccc(-c3ccc(F)cc3)cc2[C@H]2[C@H](CCN2C(=O)Nc2ccc(F)cc2)[C@H]1CO | – | inactive | – | – |
| CCCNC(=O)COC(=O)c1ccccc1C(=O)c1ccc(Cl)c([N+](=O)[O-])c1 | – | inactive | – | – |
| COc1ccc(-c2cc(C(=O)Nc3cccc(O)c3)no2)cc1 | – | inactive | – | – |
| O=C(Nc1ccc(N2CCOCC2)cc1)c1cnccn1 | – | inactive | – | – |
| Cc1cccc(-c2ccc([C@H]3[C@@H](CO)N4CCCCN(C(=O)c5ccc6c(c5)OCO6)C[C@@H]34)cc2)c1 | – | inactive | – | – |
| O=C(Nc1ccc(N2CCOCC2)c(S(=O)(=O)Nc2ccccc2Cl)c1)c1ccc(F)cc1 | – | inactive | inactive | – |
| CCc1ccc2oc(-c3ccc(N)cc3)nc2c1 | – | inactive | – | – |
| C[C@H](CO)N1C[C@H](C)[C@H](CN(C)C(=O)Nc2ccc3c(c2)OCO3)OCCCC[C@H](C)Oc2ccc(NC(=O)C3CCCCC3)cc2C1=O | – | inactive | inactive | – |
| O=C(COc1ccc2c(c1)CCC2)Nc1ccccn1 | – | inactive | – | – |
| C[C@H](CO)N1C[C@H](C)[C@H](CN(C)C(=O)Nc2ccc(C(F)(F)F)cc2)OCCCC[C@H](C)Oc2ccc(NC(=O)CCC(F)(F)F)cc2C1=O | – | inactive | inactive | – |
| C[C@H](CO)N1C[C@H](C)[C@H](CN(C)C(=O)Nc2ccccc2)OCCCC[C@H](C)Oc2ccc(NC(=O)Nc3ccccc3)cc2C1=O | – | inactive | inactive | – |
| Cn1nnnc1Sc1ncnc2scc(-c3ccccc3C(F)(F)F)c12 | – | inactive | inactive | – |
| C[C@H]1CCCCO[C@@H](CN(C)C(=O)Nc2ccccc2)[C@@H](C)CN([C@@H](C)CO)C(=O)c2cc(NC(=O)NC3CCCCC3)ccc2O1 | – | inactive | inactive | – |
| CCC(=O)N(C)C[C@H]1Oc2cc(C#CCC(C)C)ccc2S(=O)(=O)N([C@H](C)CO)C[C@@H]1C | – | inactive | inactive | – |
| COc1cccc(NC(=O)Nc2cccc(C(=O)O)c2)c1 | – | inactive | – | – |
| CC[C@H](CO)Oc1cc(NCc2ccc(Cl)c(Cl)c2)c2ncn(C(C)C)c2c1 | – | inactive | inactive | – |
| C[C@H](CO)N1C[C@H](C)[C@@H](CN(C)C(=O)Nc2ccc3c(c2)OCO3)Oc2c(cccc2N(C)C)C1=O | – | inactive | inactive | – |
| CC(=O)N1CCc2cc(S(=O)(=O)C(C)CC(=O)NCc3ccco3)ccc21 (centres undefined) | – | inactive | inactive | – |

| Structure (SMILES) | outcome [1] | outcome [2] | outcome [3] | activity change, negative = cytotoxicity [1] |
| --- | --- | --- | --- | --- |
| Cc1cccc(Cn2ncc(Cl)c(Cl)c2=O)c1 | – | – | inactive | – |
| NCC[C@H]1CC[C@H](NS(=O)(=O)Cc2ccccc2)[C@@H](CO)O1 | – | inactive | inactive | – |
| CCOc1cc(/C=C/C(=O)Nc2ccc(C(=O)NCCN(CC)CC)cc2)ccc1OCC(C)C | – | – | inactive | – |
| O=C1CC(c2ccc3c(c2)OCO3)Sc2nc3ccccc3n21 (centres undefined) | – | inactive | – | – |
| C[C@H]1CCCCO[C@@H](CN(C)C(=O)Nc2ccc3c(c2)OCO3)[C@@H](C)CN([C@@H](C)CO)C(=O)c2cc(NC(=O)NC3CCCCC3)ccc2O1 | – | inactive | inactive | – |
| C[C@@H]1CN([C@@H](C)CO)C(=O)c2cccc(NC(=O)Nc3ccc(C(F)(F)F)cc3)c2O[C@@H]1CN(C)C(=O)Nc1cccc2ccccc12 | – | inactive | – | – |
| COc1ccc(-c2cc(-c3nnc(COC(=O)C4CC4)o3)c3ccccc3n2)cc1OC | – | inactive | inactive | – |
| C[C@H](CO)N1C[C@H](C)[C@H](CN(C)C(=O)Nc2ccccc2)OCCCC[C@H](C)Oc2ccc(NC(=O)CCC(F)(F)F)cc2C1=O | – | inactive | inactive | – |
| C[C@H](CO)N1C[C@H](C)[C@H](CN(C)C(=O)Nc2cccc3ccccc23)OCCCC[C@H](C)Oc2ccc(NC(=O)C3CCCCC3)cc2C1=O | – | inactive | inactive | – |
| COC(=O)c1ccc2nc(-c3ccc4c(c3)OCO4)cn2c1 | – | inactive | – | – |
| COc1ccc(NC(=O)N(C)C[C@@H]2OCCCC[C@H](C)Oc3ccc(NC(=O)C4CCCCC4)cc3C(=O)N([C@H](C)CO)C[C@@H]2C)cc1 | – | inactive | inactive | – |
| COCC(=O)N[C@@H]1CC[C@@H](CC(=O)NCc2ccccc2OC)O[C@@H]1CO | – | inactive | inactive | – |
| Cc1ccc(S(=O)(=O)N(C)C[C@H]2Oc3cc(Br)ccc3S(=O)(=O)N([C@H](C)CO)C[C@H]2C)cc1 | – | inactive | inactive | – |
| Cc1ccc(-n2cc(CN(C)Cc3nccn3C)c(-c3cccc(C)c3)n2)cc1 | – | inactive | inactive | – |
| C[C@@H]1CN([C@@H](C)CO)S(=O)(=O)c2ccc(C3=CCCC3)cc2O[C@H]1CN(C)C(=O)c1ccccc1 | – | inactive | inactive | – |
| C[C@H](CO)N1C[C@H](C)[C@H](CN(C)C(=O)CN2CCOCC2)Oc2ncc(C#CCN(C)C)cc2C1=O | – | inactive | inactive | – |
| C[C@H](CO)N1C[C@H](C)[C@H](CN(C)C(=O)Nc2ccccc2)OCCCC[C@H](C)Oc2ccc(NC(=O)C3CCCCC3)cc2C1=O | – | inactive | inactive | – |
| COc1ccc2[nH]c3c(c2c1)CCN1C(=O)N([C@@H](C)C(=O)NCc2ccc(C)cc2)C(=O)[C@]31C | – | inactive | inactive | – |
| O=c1cc(-c2c(F)c(F)c(F)c(F)c2F)oc2ccccc12 | – | inactive | inactive | – |
